Growth data for eight compounds are collected here from PubChem BioAssay (NCI).

Compounds without any hit were thinned out: in the full panel of roughly 83,000, 20% have a hit.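 Interpretation: 100, growth as untreated; towards 0, rising growth inhibition; 0, no net growth; 0 to -100, cell death. Compounds scoring below 10 were considered active.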 A number with no mark means an inactive call. Activity calls are given as the source filed them.

Some test systems named below: EKVX NSCLC; SN12C renal; UO-31 renal; TK-10 renal; ACHN renal; CAKI-1 renal; A498 renal; CCRF-CEM leukemia; SR leukemia; RPMI-8226 leukemia; OVCAR-8 ovarian; OVCAR-5 ovarian; OVCAR-4 ovarian; SK-OV-3 ovarian; IGROV1 ovarian; OVCAR-3 ovarian; HS 578T breast; NCI/ADR-RES ovarian; T-47D breast; MOLT-4 leukemia.
Test in all cases: NCI-60 one-dose screen, 48 h (100 = growth as untreated, 0 = no growth, -100 = all killed)
What all share (settings): 10 µM unless noted

`CCCSc1nc(Nc2ccc(/C(C)=N\NC(N)=S)cc2)c(C#N)c(-c2ccc(OC)cc2)n1`: the growth is 74.8% in the test on EKVX NSCLC; 33.5% in the test with SN12C renal; 28.3% in the test on UO-31 renal; 33.4% with TK-10 renal; 47.2% with ACHN renal; -7.3% (active) in the test on CAKI-1 renal. For the same compound, the growth in the test on A498 renal was 101%; in the test on CCRF-CEM leukemia, 89.2%; in the test with SR leukemia it was 74.2%; in the test with RPMI-8226 leukemia, 71.9%; in the test on OVCAR-8 ovarian, 30.7%; with OVCAR-5 ovarian it was 94.5%. Also, the growth was 28% in the test with OVCAR-4 ovarian; 97.3% in the test on SK-OV-3 ovarian; 81% with IGROV1 ovarian; 67.3% in the test on OVCAR-3 ovarian; 25.3% in the test with HS 578T breast; 56% in the test on NCI/ADR-RES ovarian. In addition, in the test with T-47D breast, the growth is 86.6%.
In the case of `Cn1cc(-c2cc(N)n3nc(-c4cn(C)c5ccc(Cl)cc45)cc3n2)c2cc(Cl)ccc21`, the growth with EKVX NSCLC was 94.9%; in the test on SN12C renal it was 85%; in the test with UO-31 renal, 100%; in the test with TK-10 renal, 116%; in the test with ACHN renal, 102%; in the test on CAKI-1 renal, 83.2%. The growth with A498 renal is 73.1%; with CCRF-CEM leukemia, 24.8%; in the test on MOLT-4 leukemia, 51%; in the test with SR leukemia, 5.66% (active); in the test with RPMI-8226 leukemia, 88.5%; in the test with OVCAR-8 ovarian, 90.4%. The growth in the test with OVCAR-5 ovarian is 107%; in the test with SK-OV-3 ovarian, 123%; with IGROV1 ovarian it was 88.9%; in the test with OVCAR-3 ovarian, 84.8%; in the test with HS 578T breast, 107%; in the test on NCI/ADR-RES ovarian, 73.5%. The growth in the test on T-47D breast was 90.7%.
Take `N#Cc1nc(-c2ccccc2)oc1N1CCC(CO)C1` (configuration not stated): the growth with EKVX NSCLC is 77.4%; with SN12C renal it was 97.1%; in the test with UO-31 renal, 88.7%; with TK-10 renal, 104%; with ACHN renal, 105%; in the test on CAKI-1 renal, 90.2%. The growth is 76.4% in the test with A498 renal; 105% in the test on CCRF-CEM leukemia; 110% with SR leukemia; 103% in the test on RPMI-8226 leukemia; 103% in the test on OVCAR-8 ovarian; 93.2% with OVCAR-5 ovarian. Moreover, the growth with OVCAR-4 ovarian is 99%; in the test with SK-OV-3 ovarian, 121%; in the test on IGROV1 ovarian it was 93.1%; with OVCAR-3 ovarian it was 104%; in the test on HS 578T breast, 96.1%; in the test on NCI/ADR-RES ovarian, 106%. In addition, in the test on T-47D breast, the growth is 83%.
Consider `Cn1c(SCC(=O)c2cccs2)nc2ccccc2c1=O`, for which the growth in the test with EKVX NSCLC was 73.1%; in the test on SN12C renal, 91.8%; with UO-31 renal it was 84.5%; in the test on TK-10 renal, 177%; in the test with ACHN renal, 91.7%; with CAKI-1 renal it was 82.1%. In addition, the growth with A498 renal is 63.9%; with CCRF-CEM leukemia, 80.3%; in the test with MOLT-4 leukemia, 87%; in the test with SR leukemia, 90.4%; in the test on RPMI-8226 leukemia, 81.7%; in the test on OVCAR-8 ovarian, 97.5%. In addition, the growth in the test on OVCAR-5 ovarian is 109%; in the test on IGROV1 ovarian, 74.8%; in the test on OVCAR-3 ovarian it was 98%; in the test on HS 578T breast, 90.8%; in the test on T-47D breast it was 54.2%.
For `COc1ccc(CNS(=O)(=O)/N=C2\NC(=O)NC2=C(Cl)Cl)cc1`, the growth was 83.2% with EKVX NSCLC; 20.7% in the test with SN12C renal; 48.9% with UO-31 renal; 41.6% with TK-10 renal; 32.7% in the test on ACHN renal; 45.9% in the test on CAKI-1 renal. Besides, the growth in the test with A498 renal was -9.6% (active); in the test on CCRF-CEM leukemia, 15.8%; with MOLT-4 leukemia it was 19%; in the test on SR leukemia, 20.5%; with RPMI-8226 leukemia, 15.3%; in the test with OVCAR-8 ovarian, 10.8%. Further, the growth is 37.2% in the test on OVCAR-5 ovarian; 69.1% with OVCAR-4 ovarian; 43.5% with IGROV1 ovarian; 30% with OVCAR-3 ovarian; 44% in the test with T-47D breast.
For `Cn1cc(-c2cc(N)n3nc(-c4cn(C)c5ccc(Br)cc45)cc3n2)c2cc(Br)ccc21`, the growth was 90.7% in the test with EKVX NSCLC; 90.3% in the test with SN12C renal; 81.8% in the test on UO-31 renal; 133% with TK-10 renal; 92.2% with ACHN renal; 79% in the test on CAKI-1 renal. Further, the growth is 102% in the test on A498 renal; 22.8% with CCRF-CEM leukemia; -13.5% (active) with SR leukemia; 64.3% with RPMI-8226 leukemia; 86.8% in the test on OVCAR-8 ovarian; 100% in the test with OVCAR-5 ovarian. In addition, the growth was 86.1% with OVCAR-4 ovarian; 110% in the test on SK-OV-3 ovarian; 76.4% in the test on IGROV1 ovarian; 109% in the test on OVCAR-3 ovarian; 111% with HS 578T breast; 86.5% with NCI/ADR-RES ovarian. For the same compound, the growth in the test with T-47D breast was 101%.
In the case of `COc1ccccc1/C=C/C=N/NC1=NC2C(S1)N(C)C(=O)N2C` (configuration not stated), the growth in the test with EKVX NSCLC was 40.1%; in the test with SN12C renal, 39.1%; with UO-31 renal, 49%; in the test with TK-10 renal it was 76.3%; with ACHN renal, 46.3%; in the test with CAKI-1 renal, 30.6%. Also, the growth is -18.2% (active) in the test on A498 renal; 15.3% in the test on CCRF-CEM leukemia; 13.2% in the test on SR leukemia; 10.6% with RPMI-8226 leukemia; 31.1% in the test on OVCAR-8 ovarian; 52.3% in the test with OVCAR-5 ovarian. The growth in the test on OVCAR-4 ovarian was 72%; in the test with SK-OV-3 ovarian it was 32.9%; in the test with IGROV1 ovarian, 46%; with OVCAR-3 ovarian, -12% (active); in the test with HS 578T breast, 3.97% (active); in the test with NCI/ADR-RES ovarian, 28.9%. The growth in the test on T-47D breast was 31.2%.
Consider `CCOC(=O)c1sc(NCC(=O)Nc2cccc([N+](=O)[O-])c2)c(C(=O)OCC)c1C`, for which the growth is -22.3% (active) with EKVX NSCLC; -11.5% (active) with SN12C renal; -64.6% (active) in the test on UO-31 renal; -12.2% (active) in the test on TK-10 renal; -62.4% (active) in the test with ACHN renal; -17.5% (active) in the test on CAKI-1 renal. The growth with A498 renal is -38% (active); in the test on CCRF-CEM leukemia it was 7.16% (active); in the test on MOLT-4 leukemia it was 6.63% (active); with SR leukemia it was 19.3%; in the test on RPMI-8226 leukemia, -31.6% (active); with OVCAR-8 ovarian, 1.78% (active). Further, the growth was -13.7% (active) in the test with OVCAR-5 ovarian; -26% (active) in the test on OVCAR-4 ovarian; -41% (active) in the test with IGROV1 ovarian; -4.13% (active) in the test on OVCAR-3 ovarian; -10.4% (active) with HS 578T breast; -10.9% (active) in the test on T-47D breast.
